# Source: PubChem (several laboratories)
# HSF1 inh – HSF1 inhibitors in luciferase reporter cells, primary screen, cell-based, NIH3T3, luminescence. activity change, negative = inhibition, % at 7.5 µM (by protocol). hit rate 0.77% among 300,000. NIH3T3-HGL HSE-luciferase, MG132-induced, luminescence 8 h; stronger effect = lower value;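 active = more than half of replicate wells show activity change below -50%, luminescence cut by over half; inconclusive = some wells, but at most half, below -50%; inactive = no replicate well below -50%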;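 also: luciferase reports HSF-1 transcriptional activity via heat shock element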
# GAA850 FXN act – FXN promoter activators, primary screen, cell-based, luciferase luminescence, HEK293 lucGAA850; HEK293 lucGAA850 FXN promoter luciferase reporter, 24 h; percent of 10 µM SAHA response; activation, % at 6 µM; hit rate 0.56% among 360,000;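 active = activation above the average of all compounds screened plus 3 SD, cutoff fixed separately per campaign, cut at about 7.5% in these data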
# HSF-1 act – HSF-1 activators, primary screen, NIH3T3-HGL cells, MG132 stress, luminescence, single point; NIH3T3-HGL HSF-1 luciferase reporter, 8 h; 100% = twice DMSO control signal; activation, % at 9 µM; hit rate 1.7% among 300,000; AID 504408, 2011;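 active = mean replicate activation of at least 50% with a set share of replicates each reaching 50%; inconclusive = only one of those two conditions met; inactive = mean below 50% and too few replicates reaching it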
# AHR activator – AHR activators, primary screen, cell-based, luminescence, luciferase reporter, human; hit rate 2.5% among 320,000; AHR-responsive luciferase reporter cells; Aryl hydrocarbon receptor (Homo sapiens), P35869; activation, % at 5 µM; AID 2796, 2010; in the data active = activation above about 47%
# NR0B1 inh – DAX1 (NR0B1) inhibitors, primary screen, cell-based, HEK293, Gal4-DAX1, luciferase luminescence. Nuclear receptor subfamily 0 group B member 1 (Homo sapiens), P51843. HEK293 Gal4-DAX1 luciferase reporter. inhibition, % at 6.75 µM. hit rate 0.99% among 340,000;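 active = inhibition above the mean over all tested compounds plus 3 SD, cut at about 4.2% in these data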;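 also: inhibition shows as a rise in luminescence from relieved DAX1 repression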
# Target sequence (P51843 207-470 limits assumed): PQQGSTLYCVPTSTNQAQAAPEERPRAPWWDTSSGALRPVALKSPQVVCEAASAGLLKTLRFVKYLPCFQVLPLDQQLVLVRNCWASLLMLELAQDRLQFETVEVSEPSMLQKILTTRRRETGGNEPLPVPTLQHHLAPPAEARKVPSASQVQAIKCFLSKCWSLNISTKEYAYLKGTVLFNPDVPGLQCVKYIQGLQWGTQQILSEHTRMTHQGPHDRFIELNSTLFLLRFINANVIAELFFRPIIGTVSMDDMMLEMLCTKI
# Numbers stand for hits; - = inactive; ? = inconclusive; . = not tested or not shown. Compounds with a hit are over-represented: about 5.4% of the library has one in this group of screens.
SMILES,HSF1 inh,GAA850 FXN act,HSF-1 act,AHR activator,NR0B1 inh
CC(=O)c1ccc(N(C(=O)Cc2c[nH]c3ccccc23)C(C(=O)NC2CCCCC2)c2cccs2)cc1 (centres undefined),-,-,-,-,-
Cc1ncc(CSc2nc3ccccc3[nH]2)c(N)n1,-,-,-,-,-
Cc1ccc([C@H]2C[C@H](n3cc(-c4ccc(F)cc4)nn3)[C@@H](O)CN2CC2CCCCC2)cc1,.,-,.,.,-
Cc1ccc(NC(=O)[C@@H](C)NC(=O)[C@@H]2Cc3ccccc3CN2)cc1,-55,-,-,-,-
S=C(Nc1ccc(Nc2ccccc2)cc1)N1CCN(c2ncccn2)CC1,-,-,-,-,-
CC(CCc1ccccc1)NC(=O)COC(=O)c1ccc(S(C)(=O)=O)c([N+](=O)[O-])c1 (centres undefined),-79.4,-,-,-,-
CS(=O)(=O)c1ccc(C(=O)OCC(=O)NC(=O)C2CCCCC2)cc1[N+](=O)[O-],-,-,69.5,-,-
COc1cc2c(cc1OC)C(c1cc(Br)ccc1F)N(C(=O)CCl)CC2 (centres undefined),-96.8,-,-,-,-
Cc1ccc(C(=O)Cn2nnc3ccccc32)cc1[N+](=O)[O-],-,-,-,-,6.0
Cc1ccc(S(=O)(=O)c2ccc([N+](=O)[O-])o2)cc1,.,-,.,.,-
Cc1cc(C)cc(Cn2ncc(Cl)c(Cl)c2=O)c1,-,.,117,-,.
Cc1cc2ncc(C(=O)Nc3ccsc3C(=O)O)c(C)n2n1,-,-,-,-,-
COc1ccc(/C=C/C(=O)Nc2cc(C)nn2-c2nc3ccccc3[nH]2)cc1,-,-,190,-,-
COc1ccc(-c2nc3cc([N+](=O)[O-])ccc3o2)cc1,-,-,58.9,-,6.2
CCc1ccc(OCC(=O)NC(=S)Nc2ccc(C(C)=O)cc2)c(Br)c1,-,-,-,76,-
COc1cc(OC)c(C2C(C#N)=C(C)NC(C)=C2C#N)c(C(=O)O)c1,-,-,-,-,-
CCN1C(=O)c2cccc3c(S(=O)(=O)Nc4ccccc4OC)ccc1c23,-,-,59.4,-,-
COc1c(Cl)cc(Cl)cc1C(=O)Nc1ccc(C(=O)O)cc1,-,-,-,-,-
CC1CCN(C(=O)CCCOc2cc(=O)n(C)c3ccccc23)CC1,-,-,75,-,-
Cc1cccc(NCc2ccc(O)c3ncccc23)c1C,-63,-,-,-,.
Cc1ccc2c(c1)sc(=NC(=O)C1CC1)n2C,-,-,-,54,-
CC(C)c1ccc(CNn2cnnc2)cc1,-,-,-,-,-
Cc1ccc(OCC(=O)NC(=S)Nc2ccc(Br)cn2)cc1,-,-,-,-,-
CC(=O)Nc1nc(COc2ccccc2)cs1,-,-,-,-,-
O=c1c2ccccc2oc2cc(C#CC3(O)CCCCC3)ccc12,-80.8,-,-,-,-
SMILES,HSF1 inh,GAA850 FXN act,HSF-1 act,AHR activator,NR0B1 inh
CN(C)c1nc(Cl)nc(NCCOc2ccccc2)n1,-,-,-,-,4.3
CCCCCN(C(=O)CCC(=O)OCC(=O)N(CC)c1ccccc1)c1c(N)n(CCCC)c(=O)[nH]c1=O,-,-,58,-,-
COc1cccc(-c2nc(N3CCN(c4ccccc4)CC3)c3ccccc3n2)c1O,-,-,66,-,-
c1ccc2c(c1)NC1(CCCCCC1)n1c-2nc2ccccc21,-,-,-,-,-
CCc1nnc(NC(=O)CCC(=O)Nc2ccc(OC)cc2OC)s1,-,-,-,-,-
CC(OC(=O)CCN=C1NS(=O)(=O)c2ccccc21)C(=O)Nc1ccc(F)cc1 (centres undefined),-,-,-,-,-
Cc1ccc(NC(=O)Nc2ccc3c(c2)N(C)C(=O)CS3)nc1,-,-,-,-,-
Nn1cnc2c([nH]c3ccccc32)c1=O,-,-,-,-,-
Cc1cc(Cl)ccc1C(=O)C1CCCN(C(=O)c2cnsn2)C1 (centres undefined),-,-,51,-,-
CN(C)c1ccc(N=Cc2nc(-c3ccccc3)oc2OC(=O)c2cccc(Cl)c2)cc1,-,-,-,60.3,-
Cc1nnc(NC(=O)c2ccc(-c3ccc(Cl)cc3)o2)s1,-,-,-,-,-
COc1ccc(NC(=O)C(Sc2nnc(-c3ccncc3)n2-c2ccccc2C)c2ccccc2)cc1Cl (centres undefined),-,-,53,-,-
CC/C(C)=N/Nc1nc(-c2cc3cccc(OC)c3oc2=O)cs1,-,-,-,-,.
C=CCn1c(O)c(N=NC(=S)Nc2cccc(OC)c2)c2ccccc21,-,-,-,61,-
COc1cccc(OC)c1C(=O)Nc1ccc2c(c1)Cc1ccccc1-2,-,-,-,75,-
Cc1cc(F)ccc1C(O)c1ncc(-c2ccccc2Cl)[nH]1 (centres undefined),.,-,.,.,.
COc1ccc(OC)c2sc(N3CCc4ccccc4C3)nc12,-,-,128,-,-
CCOC(=O)c1sc2nc(C)nc(NC3CCC(O)CC3)c2c1C (centres undefined),-,-,-,-,-
Cn1c(N)c(C(=O)CSc2n[nH]c(N)n2)c(=O)n(C)c1=O,.,-,.,.,-
O=c1c2oc3ccccc3c2[nH]c(=S)n1-c1ccc(F)cc1,-,-,-,57,-
COc1cccc2cc(C(=O)Nc3ccccc3C)/c(=N/NS(=O)(=O)c3ccccc3)oc12,-,-,-,-,-
Cc1cc(/C=C\c2ccccc2)nc2ccccc12,-,-,-,61.5,5.6
CCOCCOC(=O)c1ccc(-n2cncn2)nc1,-86,-,-,-,-
Cc1nc2c(-c3ccccc3)c[nH]n2c(=O)c1Cc1ccccc1,-,-,-,-,5.7
O=C(OCC(=O)N1CCOCC1)c1c(Cl)ccc(Cl)c1Cl,-,-,-,48,-
SMILES,HSF1 inh,GAA850 FXN act,HSF-1 act,AHR activator,NR0B1 inh
C/C(=C/C(=O)O)C(=O)Nc1cccc(C(F)(F)F)c1,-,-,-,-,-
Cc1cccc(OCC(=O)N=Nc2c(O)[nH]c3ccc([N+](=O)[O-])cc23)c1,-,.,-,-,.
CCCCN(C)CCNC(=O)c1cc2c(-c3cccc(OC)c3)nn(C)c2s1,-,-,-,-,-
Cn1c(CCN2CCOCC2)nc2cc(NC(=O)COc3ccccc3)ccc21,-,-,68,-,-
CCCCC(=O)Nc1cccc2c1C(=O)N(c1ccccc1)C2=O,-,-,-,-,-
CCn1c(=O)c2cc(C(=O)Nc3ccc(OC)cc3OC)sc2c2ccccc21,-,-,-,-,4.2
COc1ccc2c(c1)O[C@@H](c1cccc(C(F)(F)F)c1)[C@H](O)C2=O,-,.,-,-,-
Cc1nc(/C(N)=N/OC(=O)c2c(-c3ccccc3Cl)noc2C)cs1,-,-,-,-,5.9
COc1ccccc1CCC(=O)Nc1ccc2c(c1)CN(Cc1ccc(CO)o1)CC2,-,-,-,-,-
CC1SCC(=O)N(CC(=O)Nc2ccc3c(c2)OCO3)C1=O (centres undefined),-,-,-,-,-
Cc1cc(NC(=O)/C=C/c2ccc(F)cc2)n(-c2nc3ccccc3[nH]2)n1,-,-,-,-,-
